Nrf2 block = blocks Nrf2 signaling; A549 ARE-Fluc reporter, luciferase luminescence, 18-24 h; Potency, µM (top dose mostly 46 µM), for the others: at the top dose activity change, negative = inhibition, usual class: inhibitors; hit rate 2.1% among 360,000; note: potency is the fitted concentration of half-maximal effect; % is set by controls: 0 for no effect and ±100 for the full control effect; nearly all actives have a fitted effect of over 60% in size
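Cells were seeded and rested 2 h, then exposed to compounds for 18-24 h. CellTiter-Fluor was read first as a viability measure. BugLite was added 15 min before the final luminescent read of ARE-luciferase activity in A549 cells.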
IL2 activator = IL-2 activation | AID 652025 | hit rate 0.065% among 360,000 | IL-2 activation reporter assay, cell-based qHTS; stimulated with anti-CD3/CD4/CD28 beads; in transgenic mouse T cells | activation, % (series mostly up to about 46 µM); in the data active = activation above about 50%; inconclusive = mostly about 30% to 49%; note: 0% is about no effect
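First, unstimulated transgenic mouse T cells were exposed to compound for 60 min. Next, anti-CD3/anti-CD4-coated beads with anti-CD28 were added. Finally, after 18 h at 37 degrees C, EGFP and DsRed were imaged.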
A549 tox = counter-screen for Nrf2 inhibitors: cytotoxicity in A549 cells. A549 ARE-Fluc cells, CellTiter-Fluor viability, 18-24 h. Potency, µM (titrated, usually from 46 µM), without a hit: at the top dose activity change, negative = cytotoxicity, most hits filed as inhibitors. hit rate 0.16% among 390,000. AID 504648; note: potency is the fitted concentration of half-maximal effect; % is set by controls: 0 for no effect and ±100 for the full control effect
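A549 ARE-Fluc cells in 5% FBS OPTI-MEM, 5000 cells/well, rested 2 h then exposed to compounds in concentration-response for 18-24 h at 37 °C. Viability by CellTiter-Fluor fluorescence (Ex 405/Em 525) after 30 min; luciferase luminescence (BugLite, 15 min, RT) read afterwards.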
BRCA1 expr up = BRCA1 expression activation; MCF7-BRCA1-FFLuc reporter, luminescence, 48 h; response scale: scaled: vehicle 0%, 10 µM genistein 100%; hit rate 1.1% among 380,000; AID 624202; Potency, µM (doses to about 46.1 µM), without a hit: at the highest dose activation, hits mostly activators; note: potency is the fitted concentration of half-maximal effect; nearly all actives have a fitted effect of over 80% in size
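Luminescence from a BRCA1-driven firefly luciferase in MCF7 cells was the read-out, taken 15 min after substrate addition following 48 h compound exposure at 37 °C. Data were normalized to a 10 microM genistein control and DMSO vehicle.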
p53 reactivation = restores transcriptional activity of mutant p53. H1299 p53-A138V BP100-luciferase reporter, luminescence, 24 h. Potency, µM (top dose mostly 92.2 µM), without a hit: at the highest dose activity change, positive = activation, actives largely listed as activators. hit rate 0.063% among 320,000. AID 504706; note: potency is the fitted concentration of half-maximal effect; % of control where 0% means no effect; nearly all actives have a fitted effect of over 45% in size
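H1299 (p53-null), stable ts p53-A138V + BP100-Luc; 1000 cells/well, Opti-MEM/10% FBS; cpd 4 pt, 1:5; 24 h, 37 deg C, 5% CO2; detection reagent 10 min RT; luminescence.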
Nrf2 activator = activates Nrf2 signaling; AREc32 ARE-luciferase reporter (MCF7-derived line), luminescence, 24 h; Potency, µM (titrated, usually from 46.1 µM), without a hit: top-dose activation, hits mostly activators; hit rate 0.31% among 410,000; AID 624171; note: potency is the fitted concentration of half-maximal effect; % of control where 0% means no effect; nearly all actives have a fitted effect of over 65% in size
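Nrf2 activation is followed as ARE-luciferase induction in the AREc32 line after one day of compound treatment; luminescence is read with Steady-Glo.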
Numbers without * were called inactive; ? = inconclusive; . = not tested or not shown; [ ] = another dose, or the depositor's remark. Only some compounds are listed: those with a hit (about 3.2% of all), similar ones and a draw of the others. Unless noted, calls come from the whole dose curve; as a rule, active = well fitted curve in the direction sought with a large enough effect; inconclusive = small, poorly fitted or top-dose-only effect, or another doubt; inactive = no such curve, though single readings can be large; an effect the other way counts as inactive or inconclusive.

SMILES	Nrf2 block	IL2 activator	A549 tox	BRCA1 expr up	p53 reactivation	Nrf2 activator
COc1ccc(S(=O)(=O)N2CCC(c3nnnn3-c3ccccc3)CC2)cc1OC	?	.	-9.9%	.	.	4.3%
COc1cccc(CNC(=O)CN(C)S(=O)(=O)c2ccc3[nH]c4c(c3c2)CCCC4)c1	-7.4%	.	0.0%	.	.	3.7%
O=C(O)CC1(CC(=O)Nc2ccc(C(F)(F)F)cc2)CCCC1	-4.9%	0.7	-2.0%	3.3%	-0.9%	-0.2%
N#C/C(=C(/O)c1ccco1)c1nc2ccccc2[nH]1	?	-0.9	10.2%	-46.8%	2.6%	6.31µM*
CCN(CC)c1ccc(C(=O)Nc2ccc3nc(N(CC)CC)cc(C)c3c2)cc1	-8.0%[9.27 µM]	.	-9.9%	8.8%	.	4.3%
O=C(Nc1ccc2oc(=O)ccc2c1)c1ccc(-c2cccc([N+](=O)[O-])c2)o1	23.1µM*	-4.9	?	-72.4%	-11.2%	4.4%
O=C1CCc2cc(S(=O)(=O)Nc3ccc(F)c(Cl)c3)ccc2N1	?	.	7.7%	.	.	.
COc1ccc(/C=C/c2ccc3cccc(O)c3n2)c(OC)c1OC	?	-0.1	-7.8%	2.9%	?	22.4µM*
COc1ccc(C(=O)Nc2ccc(-c3nc4cc(C)ccc4o3)c(O)c2)cc1	?	.	-2.3%	.	.	6.1%
CCOC(=O)c1cccc(NS(=O)(=O)c2ccc(-c3coc(C)n3)cc2)c1	.	.	5.9%	1.6%	.	-0.9%
CCOC(=O)c1cc2c(=O)n3ccccc3nc2n(CC2CCCO2)c1=NC(=O)c1ccc(OC)cc1OC (configuration not stated)	-13.4%[9.27 µM]	.	0.1%	.	.	3.7%
O=C(COC(=O)c1cc(S(=O)(=O)N2CCCCC2)ccc1N1CCOCC1)c1ccccc1Cl	.	2.4	.	-18.7%	.	2.2%
COc1ccc(N=C2NC(=O)/C(=C\C=C\c3ccco3)S2)cc1	3.8%	-0.6	-16.8%	45.0%	6.4%	12.6µM*
Cc1ccc2c(Cl)c(C(=O)NC3CC3)sc2c1	?	-5.2	5.8%	2.82µM*	23.0%	-0.7%
CCCc1cc(C(=O)Nc2ccc(F)c(Cl)c2)no1	?	0.5	5.3%	11.2µM*	24.9%	3.6%
COc1cc(C=O)ccc1OCCCCOc1ccccc1[N+](=O)[O-]	-7.9%	-0.4	-1.9%	21.1%	-3.1%	6.9%
C/C(=N\NC(=O)c1ccccn1)c1ccc(Cl)cc1	9.9%	6.0	0.1%	?	2.8%	0.4%
Nc1ccc(-c2cnc(N)c(C(=O)c3cccnc3)n2)cn1	14.6µM*	-0.4	?	-34.6%	.	-4.0%
C=CCN(c1ccccc1)S(=O)(=O)c1cccc(C(=O)N2CC(C)CC(C)C2)c1 (configuration not stated)	20.6µM*	2.1	?	-51.7%	2.9%	5.4%
O=C1NC(=Nc2ccccc2Cl)S/C1=C\c1cccc([N+](=O)[O-])c1	28.7%	-0.6	-1.5%	-46.3%	.	?
COc1ccc(NS(=O)(=O)c2ccc(N3CCOCC3)c(NC(=O)c3ccc(F)cc3)c2)cc1	9.2µM*	-4.3	-9.5%	-36.1%	-5.3%	-0.3%
COc1ccc(NC(=O)CN2CCCN(S(=O)(=O)c3ccc(Br)cc3)CC2)c(OC)c1	20.6µM*	.	18.4µM*	.	.	3.4%
CCOCCn1ccc2c(OCC(=O)Nc3cc(C)cc(C)c3)cccc2c1=O	.	.	-2.8%	3.0%	.	-0.2%
COc1cccc(CNC(=O)c2nn(-c3ccc(C)cc3)c(=O)c3c2c2ccccc2n3C)c1	23.2%	.	8.4%	.	.	5.0%
Cc1cccc(NC(=O)c2ccc3nccnc3c2)n1	2.8%	5.3	0.2%	12.6µM*	12.2%	-0.4%
SMILES	Nrf2 block	IL2 activator	A549 tox	BRCA1 expr up	p53 reactivation	Nrf2 activator
O=C(Nc1ccn(Cc2ccccc2F)n1)c1ccc(COc2ccc(Br)cc2)cc1	6.51µM*	-2.7	?	-27.9%	-2.8%	-0.7%
Cc1cccc(NCc2ccc(O)c3ncccc23)c1	?	-0.4	-24.3%	-34.9%	-2.7%	3.0%
Cc1ccccc1NC(=O)C1CCN(C(=O)c2cnn(-c3ccccc3)c2-n2cccc2)CC1	4.7%	.	-6.2%	-10.8%	.	-0.4%
Cc1ccc(NCCC(=O)c2cccs2)cc1C	?	-1.0	3.0%	-20.1%	7.2%	22.4µM*
CCCCCn1c(=O)[nH]c2cc(C(=O)N3CCN(c4ccc(C(C)=O)cc4)CC3)ccc2c1=O	20.6µM*	-0.5	-4.5%	-73.1%	6.7%	3.4%
O=C(Nc1ccc(Oc2ccccc2)cc1)C1CCN(S(=O)(=O)c2ccccc2)CC1	20.6µM*	.	-14.0%	.	.	-0.9%
COc1cccc(NC(=O)/C(C#N)=C/c2c(C)n(Cc3ccc(Cl)cc3)c3ccccc23)c1	?	.	-23.8%	.	.	2.9%
Cc1cc(OCC(=O)N2CCN(c3cccc(Cl)c3)CC2)c2c(C)c(C)c(=O)oc2c1	12.6%	0.1	0.9%	0.6%	-11.0%	0.3%
CCC(C)(C)C(=O)Nc1nnc(CCc2ccccc2)s1	?	-3.3	7.9%	8.91µM*	17.7%	7.9%
COc1ccc(-c2nc(CN3CCN(c4ccccc4OC)CC3)c(C)o2)cc1	18.4µM*	-5.6	?	-32.8%	-4.3%	4.4%
CN(C)c1ccc(CNC(=O)C2CCN(S(=O)(=O)c3ccc4c(ccn4C)c3)CC2)cc1	.	.	-0.3%	.	.	3.6%
Nc1ccc(C(=O)OCC(=O)N2CCOCC2)cc1[N+](=O)[O-]	?	-2.6	-1.9%	11.2µM*	?	-0.6%
Oc1ccc(N2CCN(c3ncnc4sc(-c5ccccc5)cc34)CC2)cc1	20.6µM*	-6.6	-15.7%	-69.0%	-2.3%	10.6%
CCNc1ccc2noc3c2c1C(=O)c1ccccc1-3	20.6µM*	9.0	?	51.2%	-6.5%	4.6%
CN(C(=O)c1cccc(NC(=O)Cc2ccc([N+](=O)[O-])cc2)c1)C1CCCC1	23.1µM*	-3.8	-12.7%	-45.6%	-2.8%	-0.7%
Brc1cccc[n+]1Cc1ccccc1C[n+]1ccccc1Br	.	.	.	8.0%	.	.
Cc1ccc2nc(-c3ccccc3)cn2c1	6.51µM*	3.2	-1.3%	?	-9.8%	-2.3%
Cc1cccc(OCC(=O)Nc2sc3c(c2C#N)CCC3)c1	?	-0.7	5.9%	10µM*	9.1%	2.8%
COc1cc(/C=C/c2nc3ccccc3c(=O)[nH]2)cc(OC)c1OC	17.0%	-2.9	-14.8%	-7.0%	7.1%	-0.1%
N#CC1=C2SCC(O)(c3ccccc3)N2C(=O)CC1c1ccccc1F (configuration not stated)	10.3µM*	1.0	-6.0%	-82.8%	-1.9%	5.1%
Cc1cccc(OCCn2c(-c3ccc(Cl)cc3)nc3ccccc3c2=O)c1	23.5%	.	3.8%	.	.	0.0%

Screening results (PubChem)
